# Measurements from PubChem BioAssay AID602477 (National Center for Advancing Translational Sciences (NCATS), 2012).
# Inconclusive results are not listed. The source made the active and inactive calls. The call rests on the fitted dose curve; in most records, active means well fitted activation curve with a large enough effect; inconclusive means small, poorly fitted or top-dose-only effect; inactive means no such curve, though single readings can be large or run the other way.
# Test: FLuc inhibitory activity for the follow-up compounds in a cell-based assay to assess the activity of miR-21
# Conditions: HeLa miR-21-FLuc reporter, luciferase luminescence, 48 h; series mostly up to 38.3 µM
# Text: NCGC Assay Overview: Firefly (Photinus pyralis) luciferase is one of the most commonly used transcriptional reporters. It is considered one of the more dynamically responsive reporters - that is, responsive to changes in reporter transcription - as it requires no post-translational modifications and is enzymatically active directly after protein synthesis (Wood, 1998). With no endogenous expression in mammalian cells and without the requirement of external excitation, it offers very little background signal, thus generally providing excellent signal to background for most assays. Previous profiling work to determine the prevalence of compounds that affect FLuc enzymatic activity (PubChem AID 411) identified that ~3% of the MLSMR library (then at ~72K) inhibited FLuc (Auld et al., 2008). […] Of the compounds identified in this profile that inhibited FLuc, 151 compounds were selected for further analysis, in an effort to better understand their mode of inhibiting FLuc. The assay described here was to determine the activity of the compounds in a cell-based firefly luciferase reporter gene assay originally designed to identify antagonists of miR-21. Compounds that inhibit miR-21 or compounds that stabilize FLuc intracellularly are identified as active compounds in the assay.
# NCGC Assay Protocol Summary: Reagents: In-house detection reagent: 300mM Tris-HCl, 300mM Trizma base, 300mM MgCl, 1% Triton-X100, 5mM DTT, 500uM Coenzyme A trilithium salt (Sigma #C3019),450uM ATP (Sigma #A7699), 1mM D-luciferin sodium salt monohydrate (Biosynth #L8240) HeLa cells stably expressing firefly luciferase (FLuc) under the control of a CMV promoter (upstream) and a miR-21 binding sequence directly downstream of the gene. These cells endogenously express miR-21. Control compounds used were two known firefly luciferase inhibitors (3-(5-(3-chlorophenyl)-1,2,4-oxadiazol-3-yl)benzoic acid and 5-(2-fluorophenyl)-3-phenyl-1,2,4-oxadiazole), and DMSO. Assay Summary: 6uL of HeLa miR-21-FLuc cells in assay buffer (DMEM, Invitrogen #21063-029; 10% FBS, HyClone #SH30071.03) were dispensed at 2000cells/well (3.3 x 10^5 cells/mL) into Greiner solid-white TC-treated 1536-well plates using a Multidrop Combi (Thermo Fisher Scientific). Plates were incubated for one hour at 37 degree Celsius, 95% humidity, 5% CO2. These assay plates were then treated with 23nL of compound or DMSO using a Kalypsys pin tool, which allows for delivery of a 12-point titration of each compound to the assay plate, with a final compound concentration ranging from approximately ~38uM to 0.2nM. Assay plates were then incubated for 48 hours. After incubation, plates were allowed to come to RT for one hour prior to delivery of 3uL of 3X luciferase detection reagent. After a 15 minute incubation to allow for cell lysis, luciferase activity was measured using a ViewLux CCD imager (PerkinElmer), with an average exposure time of 2-12 seconds.
row,SMILES,Potency
1,Cc1ccc(C(=O)O/N=C(\N)c2ccccn2)c(Cl)c1,0.0318 µM (active)
2,COc1ccc2nc(NC(=O)c3ccco3)sc2c1,0.1 µM (active)
3,COc1ccc(-c2nc3ccccc3s2)cc1O,1.79 µM (active)
4,CCOc1ccc2nc(NC(=O)Cc3cccs3)sc2c1,3.56 µM (active)
5,O=C(O)c1cccc(NC(=O)c2cccc(S(=O)(=O)N3CCCCC3)c2)c1,14.2 µM (active)
6,CC(C)(C)C(=O)Nc1ccc(-c2nc3ccccc3s2)cc1,inactive
7,Nc1ccccc1-c1nc2ccccc2s1,3.18 µM (active)
8,COc1ccc(Br)cc1C(=O)Nc1ccc(C(=O)O)cc1,7.98 µM (active)
9,Cc1ccc2nc(-c3ccc(N)cc3)sc2c1,0.0356 µM (active)
10,CC(C)Oc1ccc(C(=O)Nc2ccc(-c3nc4ccccc4s3)cc2)cc1,1.13 µM (active)
11,CC(C)CC(=O)Nc1cccc(C(=O)Nc2ccccc2C(=O)O)c1,inactive
12,CN(C)S(=O)(=O)c1ccc(C(=O)Nc2cccc(C(=O)O)c2)cc1,inactive
13,Cc1ccc(C(=O)Nc2cccc(C(=O)O)c2)cc1S(=O)(=O)N1CCCCC1,0.565 µM (active)
14,O=C(Nc1ccccc1C(=O)O)c1cccc(NC(=O)c2ccc(Br)o2)c1,inactive
15,O=C(O)c1cccc(NC(=O)c2ccccc2NC(=O)c2ccccc2F)c1,inactive
16,Cc1c(NC(=O)c2cc(-n3cnnc3)ccc2Cl)cccc1-c1nc2ccccc2s1,2.83 µM (active)
17,O=C(Nc1ccccc1C(=O)O)c1cc(S(=O)(=O)Nc2cccc(F)c2)ccc1Cl,inactive
18,O=C(O)c1cccc(NC(=O)c2cccc(S(=O)(=O)N3CCc4ccccc43)c2)c1,inactive
19,O=C(O)c1cccc(NC(=O)c2ccc(COc3ccc(Cl)cc3)cc2)c1,12.6 µM (active)
20,CC(C)C(=O)Nc1cccc(C(=O)Nc2ccccc2C(=O)O)c1,inactive

row,SMILES,Potency
1,Cc1c(NC(=O)c2cccs2)cccc1-c1nc2ccccc2s1,20 µM (active)
2,CCOc1ccc(C(=O)Nc2cccc(C(=O)O)c2)cc1Cl,0.356 µM (active)
3,O=C(O)c1ccc(NC(=O)c2cc(S(=O)(=O)N3CCCCC3)c(Cl)cc2Cl)cc1,inactive
4,Cc1c(NS(C)(=O)=O)cccc1-c1nc2ccccc2s1,4 µM (active)
5,Cc1ccc(C(=O)Nc2ccc(C(=O)O)cc2)cc1S(=O)(=O)NCc1ccccc1,inactive
6,CC(=O)Oc1ccc(C(=O)Nc2ccccc2C(=O)Nc2ccc(C(=O)O)cc2)cc1,inactive
7,Cc1ccc(C(=O)Nc2cccc(C(=O)O)c2)cc1S(=O)(=O)N1CCCC1,1 µM (active)
8,O=C(Nc1ccccc1C(=O)O)c1ccc(NC(=O)C2CCCCC2)cc1,inactive
9,O=C(O)c1cccc(NC(=O)c2ccc(S(=O)(=O)c3ccccc3)cc2)c1,inactive
10,CC(C)c1ccc(-c2nc3ccccc3s2)cc1,0.0252 µM (active)
11,Nc1ccc(-c2nc3ccc(C(=O)O)cc3s2)cc1,0.0142 µM (active)
12,COc1ccc(C(=O)Nc2ccccc2-c2nc3ccccc3s2)c(OC)c1,22.5 µM (active)
13,Cc1ccc(C(=O)O/N=C(\N)c2ccccn2)cc1,0.2 µM (active)
14,CCOc1ccc2nc(NC(=O)c3ccccc3)sc2c1,0.1 µM (active)
15,O=C(Nc1ccc(-c2nc3ccccc3s2)cc1)C1=COCCO1,0.01 µM (active)
16,Cc1cccc(C(=O)Nc2ccccc2C(=O)Nc2ccc(C(=O)O)cc2)c1,15.9 µM (active)
17,Nc1ccccc1C(=O)Nc1cccc(C(=O)O)c1,11.3 µM (active)
18,Cc1ccc(S(=O)(=O)N2CCOCC2)cc1C(=O)Nc1ccccc1C(=O)O,inactive
19,Cc1ccc2nc(-c3ccc(NC(=O)CN4CCN(C(=O)c5ccco5)CC4)cc3)sc2c1,4.49 µM (active)
20,O=C(Nc1ccccc1C(=O)O)c1cc(S(=O)(=O)NCc2ccccc2)ccc1Cl,inactive
